HPGD block: qHTS Assay for Inhibitors of HPGD (15-Hydroxyprostaglandin Dehydrogenase). 15-hydroxyprostaglandin dehydrogenase [NAD(+)] (Homo sapiens), P15428. purified HPGD, NADH fluorescence kinetic, PGE2 substrate. Potency, µM, most hits filed as inhibitors. actives 4.3% (n = 150,000). AID 894, 2007
Target sequence (P15428 whole entry, looked up): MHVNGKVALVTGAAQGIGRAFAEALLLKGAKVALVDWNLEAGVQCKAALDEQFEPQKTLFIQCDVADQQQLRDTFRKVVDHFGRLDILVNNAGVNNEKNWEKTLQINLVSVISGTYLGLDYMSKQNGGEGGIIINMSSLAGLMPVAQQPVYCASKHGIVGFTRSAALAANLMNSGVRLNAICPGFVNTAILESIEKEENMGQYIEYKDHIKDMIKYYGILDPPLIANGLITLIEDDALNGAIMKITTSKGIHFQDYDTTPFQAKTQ
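20 nM HPGD preincubated 15 min at room temperature with compound in 50 mM Tris-HCl pH 8, 0.01% Tween 20. Started with 1 mM NAD+ and 30 uM prostaglandin E2; NADH fluorescence (360/450 nm) read 5 times over 30-s intervals, last minus first.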
HTT cytoprotect: qHTS Multiplex Assay to Identify Dual Action Probes in a Cell Model of Huntington: Cytoprotection (ATP) | PC12 HTT-Q103 induced, cytoprotection, ATP luminescence, 40 h | Potency, µM (doses to about 56.4 µM), hits mostly activators | actives 0.14% (n = 230,000) | AID 1471, 2008; active = well fitted curve in the direction sought with a large enough effect; inconclusive = small, poorly fitted or top-dose-only effect, or another doubt; inactive = no such curve, though single readings can be large; an effect the other way counts as inactive or inconclusive; note: nearly all actives have a fitted effect of over 45% in size
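Readout: ATPlite luminescence (ATP level). Model: stable PC12, inducible Htt exon1 Q103-GFP. Inducer: tebufenozide, 100 nM final. Compounds: dose series. No G418 in medium.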
PNC assembly inh: High Content Assay for Compounds that inhibit the Assembly of the Perinucleolar Compartment. PC3M PTB-GFP, PNC prevalence imaging, 16 h; stronger effect = lower value. activity change (PNC), negative = inhibition, % at 10 µM. actives 3.1% (n = 140,000). AID 2417, 2010;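 active = readout at or below -70, meaning at least 70% loss of cells showing the perinucleolar compartment, a nuclear body marking cancer cells; inconclusive = readout between -30 and a set limit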
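PC3M cells stably expressing PTB-GFP, 750–1000 cells/well, treated 16 h at 37 °C with compound (23 nl of library stock), in duplicate. After paraformaldehyde fixation and Hoechst stain, imaged at 20x; PNC prevalence scored by image analysis.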
ALDH1A1 block: qHTS Assay for Inhibitors of Aldehyde Dehydrogenase 1 (ALDH1A1); Purified ALDH1A1, NADH fluorescence, propionaldehyde substrate; Potency, µM (top dose mostly 75.3 µM), hits mostly inhibitors; actives 7.3% (n = 220,000); AID 1030, 2008
Target sequence (P00352 whole entry, looked up): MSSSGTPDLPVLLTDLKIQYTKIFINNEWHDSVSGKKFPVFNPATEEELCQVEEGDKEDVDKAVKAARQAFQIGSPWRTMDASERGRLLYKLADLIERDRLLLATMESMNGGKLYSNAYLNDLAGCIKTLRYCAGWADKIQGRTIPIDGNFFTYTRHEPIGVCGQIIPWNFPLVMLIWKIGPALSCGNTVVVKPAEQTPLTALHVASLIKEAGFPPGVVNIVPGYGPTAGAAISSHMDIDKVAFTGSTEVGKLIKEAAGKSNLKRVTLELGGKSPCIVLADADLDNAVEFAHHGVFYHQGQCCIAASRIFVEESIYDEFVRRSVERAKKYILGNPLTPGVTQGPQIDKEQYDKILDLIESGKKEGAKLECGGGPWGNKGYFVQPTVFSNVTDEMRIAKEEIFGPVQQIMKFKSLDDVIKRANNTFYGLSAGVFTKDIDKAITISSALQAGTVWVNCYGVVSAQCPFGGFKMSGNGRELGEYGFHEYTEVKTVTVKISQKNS
GoLoco inh red: qHTS Assay for Inhibitors of RGS12 GoLoco Motif Activity (Red Fluorophore) | Guanine nucleotide-binding protein G(i) subunit alpha-1 (Homo sapiens), P63096 | Gai1:RGS12 GoLoco peptide FP, rhodamine, 10 min | Potency, µM (top dose mostly 61.6 µM), actives largely listed as inhibitors | actives 0.44% (n = 230,000) | AID 880, 2007; active = well fitted inhibition curve with a large enough effect, not every such curve was filed as active; inactive = no such curve, though single readings can be large or run the other way; note: nearly all actives have a fitted effect of over 30% in size
HTT aggregate: qHTS Multiplex Assay to Identify Dual Action Probes in a Cell Model of Huntington: Aggregate Formation (GFP); actives 1.1% (n = 220,000); PC12 HttQ103-GFP aggregates, Acumen cytometry, 40 h; AID 1688, 2009; Potency, µM (titrated, usually from 46.1 µM), hits mostly inhibitors; active = well fitted curve in the direction sought with a large enough effect; inconclusive = small, poorly fitted or top-dose-only effect, or another doubt; inactive = no such curve, though single readings can be large; an effect the other way counts as inactive or inconclusive; note: nearly all actives have a fitted effect of over 60% in size
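Aggregates are detected as GFP objects 1–25 µm with signal 6 STDEV over background in lysates of induced PC12 cells. These carry Huntingtin exon 1 with 103 glutamines fused to GFP under an ecdysone promoter; compounds titrated.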
Hits are given with their value; 0 = inactive; ? = inconclusive; - = no result given; [ ] = remark or other dose. Hits are enriched below; roughly 11% of the tested compounds scored in any of these assays. Unless noted, calls come from the whole dose curve; as a rule, active = well fitted inhibition curve with a large enough effect (not every such curve was filed as active); inconclusive = small, poorly fitted or top-dose-only effect, or another doubt; inactive = no such curve, though single readings can be large or run the other way.

SMILES | HPGD block | HTT cytoprotect | PNC assembly inh | ALDH1A1 block | GoLoco inh red | HTT aggregate
CCC(CC)c1nnc(NC(=O)[C@@H](NC(=O)c2cccc(C)c2)C(C)C)s1 | 0 | 0[1.9 µM] | -97 | 0 | 0 | 0
O=C(O)c1cccc(N2C(=O)/C(=C/c3ccc([N+](=O)[O-])cc3)C=C2c2ccccc2)c1 | - | ? | - | 25.1µM | 0 | 0
CCCCCC(=O)CC[C@@H]1[C@@H](C/C=C\CCCC(=O)O)[C@@H](O)C[C@H]1O | 0 | 0 | - | 0 | 0 | -
N#Cc1ccccc1-c1ccc2ncnc(NC3CC3)c2c1 | - | 0 | - | 0 | 0 | -
Oc1ccc(C=Nc2ccc3ncccc3c2)c(O)c1 | ? | 0 | 0 | 28.2µM | 0 | ?
COc1ccccc1NC(=O)CNS(=O)(=O)c1ccccc1 | 0 | 0[10 µM] | 0 | ? | 0 | 0
C[N+](C)(C)C/C=C1/COCO1 | 0 | 0 | 0 | 0 | 10µM | 0
CC(=O)Oc1cccc(N2C(=O)C3C4C=CC(C4=C(C)C)C3C2=O)c1 (configuration not stated) | 0 | 0 | 0 | 7.08µM | 0 | ?
COc1cc(CNc2ccc3[nH]c(=O)[nH]c3c2)ccc1OCC(=O)NC(C)(C)C | ? | 0[10 µM] | ? | ? | 0 | 0
S=c1[nH]nc(Cc2cccc3ccccc23)o1 | ? | 0[10 µM] | ? | 10µM | 0 | 0
Cc1sc2nc(SCC(=O)N(CCO)CCO)n(C3CCCCC3)c(=O)c2c1C | 0 | 0 | ? | 0 | 0 | 0
Cc1cc(C)c(NC(=O)Nc2ccccc2)c(Cl)c1 | 0 | - | -113.8 | 0 | 0 | 0
CCOC(=O)Cc1csc(N/C(=N/S(=O)(=O)c2cc(Br)ccc2OCC)c2ccccc2)n1 | 0 | 0[10 µM] | 0 | 0 | 0 | 0
O=C(NCc1cccs1)C1CCCN(S(=O)(=O)c2cccc3cccnc23)C1 (configuration not stated) | 0 | 0 | 0 | 0 | 0 | 0
COc1ccc(C2=NOC(C(=O)NCc3ccc(F)cc3)C2)cc1OC (configuration not stated) | 0 | 0[10 µM] | -96 | 0 | 0 | ?
CCOC(=O)Cn1nnnc1CN(Cc1cccs1)Cc1cc2cc(C)ccc2[nH]c1=O | 0 | 0 | ? | 15.8µM | 0 | 0
O=C(c1ccco1)N1CCN(C(=O)C2Cc3ccccc3CN2S(=O)(=O)c2ccc(F)cc2)CC1 (configuration not stated) | 0 | 0[10 µM] | 0 | ? | 0 | 0
CC(C)=CCl | 0 | 0 | - | 0 | 0 | -
O=C(O)c1ccc2c(c1)N(Cc1ccccc1)C(=O)c1ccccc1S2=O (configuration not stated) | 0 | 0 | 0 | 0 | 0 | 0
O=C(CSc1nnc(Cc2cccs2)n1C1CCCCC1)N1CCCc2ccccc21 | 0 | 0 | ? | 3.55µM | 0 | 0
O=C(CCc1nc(-c2ccccc2)no1)NCC1CCCO1 (configuration not stated) | 25.1µM | 0 | 0 | ? | 0 | 0
COc1cccc(/C=N/NC(=O)c2cc(-c3ccc(C)cc3)n[nH]2)c1O | 40µM | - | - | 0 | - | -
COc1cc(CNc2ccc3[nH]c(=O)[nH]c3c2)cc(Br)c1OCC(=O)NC(C)(C)C | ? | - | 0 | 0.316µM | 0 | ?
Cc1c(C(=O)O)c(O)cc2c1C(=O)c1c(O)c([C@@H]3O[C@H](CO)[C@@H](O)[C@H](O)[C@@H]3O)c(O)c(O)c1C2=O | - | 0 | - | - | - | -
Cc1cc(-c2ccccc2)n(-c2cc(N/N=C/c3ccccc3O)ncn2)n1 | 0 | 0[10 µM] | -91 | 0 | 0 | 8.9µM
SMILES | HPGD block | HTT cytoprotect | PNC assembly inh | ALDH1A1 block | GoLoco inh red | HTT aggregate
O=C(CSCc1ccccc1Cl)NNC(=S)Nc1ccccc1 | 0 | 0 | 0 | 14.1µM | 0 | 0
O=c1[nH]cc(CS(=O)(=O)Cc2c[nH]c(=O)[nH]c2=O)c(=O)[nH]1 | 0 | 0[10 µM] | - | 0[13.5 µM] | 0[14.2 µM] | -
CC(=O)Nc1ccc(S(=O)(=O)N2CCN(C)CC2)cc1 | 0 | 0 | 0 | 0 | 0 | 0
Cc1cc(NC(=O)CSc2nc3ccccc3c(=O)n2C2CCCC2)no1 | 0 | 0[10 µM] | -83 | 0 | 0 | 0
CCSC1(SCC)N=C(N)C2(C#N)C(c3ccc(OC)c(OC)c3OC)C12C#N (configuration not stated) | 8.91µM | 0[10 µM] | ? | ? | 0 | ?
CCN(CC)S(=O)(=O)c1ccc(/C=C/C(=O)Nc2ccc(F)cc2F)cc1 | - | 0[10 µM] | 0 | 20µM | - | 0
Cc1ccc(C(=O)CSc2ncnc3sc4c(c23)CCC(C)C4)cc1 (configuration not stated) | 0 | 0[10 µM] | -119 | 0 | 0 | 0
COc1ccc(CC(=O)NCc2n[nH]c(=S)n2-c2cccc(Cl)c2)cc1 | - | 0[10 µM] | - | 0 | 0 | 0[9.22 µM]
COC(=O)C1(C(=O)OC)CC(CO)C(=O)[C@H]1c1ccccc1 (some centres not stated) | 0 | ? | - | 0 | 0 | -
COc1cccc(/C=N/NC(=O)c2ccc([N+](=O)[O-])cc2Cl)c1O | 0 | 0[10 µM] | 0 | 0 | 0 | 7.1µM
CCOC(=O)c1cc2occc2n1CC(=O)N1CCCc2ccccc21 | 0 | 0[10 µM] | -83.6 | 8.91µM | 0 | 0
CC1=C(/C=C/C(C)=C/C=C/C(C)=C/C(=O)O)C(C)(C)CCC1O (configuration not stated) | - | 0 | - | 6.31µM | 0 | -
COCC(C)NC(C(=O)Nc1ccc(C)c(Cl)c1)c1ccccc1 (configuration not stated) | 0 | 0 | 0 | ? | 0 | 0
O=C(OC(C(=O)NC1CCCCC1)c1ccccc1)c1ccco1 (configuration not stated) | ? | 0[10 µM] | ? | ? | 0 | 0
C=CC[n+]1c(-c2ccccc2)csc1NC(C)(C)C | - | 0[10 µM] | - | 0 | 0 | 0
CC1(C)CC(=O)C/C(=N\NC(=S)NCc2ccccc2)C1 | - | 0[10 µM] | - | ? | 0 | 0
COc1cccc2cc(C(=O)C3=C(O)C(=O)N(CCN4CCOCC4)C3c3cccs3)oc12 (configuration not stated) | 0 | 0 | 0 | 25µM | 0 | 0
C=CCn1c(SCC(=O)c2c(N)n(C)c(=O)n(C)c2=O)nnc1-c1ccccc1F | - | 0 | - | 0 | 0 | 0
Nc1nnc(SCC(=O)N2CCc3ccccc32)n1-c1ccccc1 | 0 | 0 | ? | 0 | 0 | 0
CCCNC(=O)OC[C@H]1O[C@@H](CCO/N=C2/[C@H]3O[C@@H]3[C@@H](O)[C@H]3[C@H]2CCn2c(=O)n(-c4ccccc4)c(=O)n23)C=C[C@@H]1Oc1ccc(OC)cc1 | - | 0[10 µM] | - | 0[13.5 µM] | - | -
N/C(CC/C(N)=N/O)=N\O | 0 | 0[10 µM] | - | 0[13.5 µM] | 0[14.2 µM] | -
CCCN=Cc1sc2ccc(OCC)cc2c1O | ? | 0 | 0 | ? | 0 | 0

Assay outcomes: PubChem BioAssay, National Center for Advancing Translational Sciences (NCATS)
